# Results published in PubChem BioAssay (NCI).
# The panel holds about 79,000 compounds, 15% with a hit somewhere; the sample as a whole holds those more often. Active and inactive are the calls of the source. Rule as the data show it: active = growth inhibition above about 70%; inactive = the rest.
# Assay: NCI Yeast Anticancer Drug Screen. Data for the bub3 strain (AID 167)
# Conditions: S. cerevisiae bub3 mutant strain, at 50.0 µM, hits give high values
# How it was run: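 Yeast carrying a defined mutation is treated with each compound, and growth is compared with that of vehicle-exposed cells to give inhibition.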
row,SMILES,growth inhibition
1,CC1CC(C(=O)OC2OC(COC3OC(CO)C(OC4OC(C)C(O)C(O)C4O)C(O)C3O)C(O)C(O)C2O)C2CCC3(C)C(=CCC4(C)C3CCC3C(C)(CO)C(O)C(O)CC34C)C2C1C (stereo unspecified),77.8% (active)
2,CC1CC2(OC2C)C(=O)OC2CCN(C)C/C=C(/COC(=O)C1(C)O)C2=O (stereo unspecified),-10.8% (inactive)
3,CC(C)CCCC(C)[C@H]1CC[C@H]2[C@@H]3CC[C@H]4C[C@@H](CCC=C(c5cc(Cl)c(O)c(C(=O)O)c5)c5cc(Cl)c(O)c(C(=O)O)c5)CC[C@]4(C)[C@H]3CC[C@]12C (stereo partly specified) (tested in a mixture with another compound),10.7% (inactive)
4,COC(=O)c1cnn2c1n[n+]([O-])c1ccccc12,-37% (inactive)
5,CC(C)/C(Cl)=N/OC(=O)Nc1cccc(C(F)(F)F)c1,65.5% (inactive)
6,COc1ccc2cc1Oc1ccc(cc1)CC1c3cc(OC)c(cc3CCN1C)Oc1c(OC)c(OC)cc3c1C(C2)N(C)CC3 (stereo unspecified),5.25% (inactive)
7,CC(=O)c1ccc(NC(=O)/C(CC(=O)/C=C/c2ccccc2)=N/NC(N)=S)cc1,35.1% (inactive)
8,COC(=O)C(=O)C(C(=O)C(=O)Nc1ccc(Cl)c(Cl)c1)c1nc2ccc(C(=O)c3ccccc3)cc2[nH]c1=O (stereo unspecified),-3.05% (inactive)
9,CC(C)=CCc1cc(C2COc3cc4c(c(O)c3C2=O)C=CC(C)(C)O4)c(O)cc1O (stereo unspecified),91.6% (active)
10,O=C1c2ccccc2-c2c1c1ccccc1c(=O)n2-c1cccnc1,6% (inactive)
11,N=C1N=C(N)CS1,25.9% (inactive)
12,CCCCCCCCCC(=O)CC(=O)c1c(O)cc(O)cc1O,31.8% (inactive)
13,CC12CCC(CC1)C(C)(C)O2,-1.25% (inactive)
14,COc1cc2c3cc1Oc1c(OC)c(OC)cc4c1C(Cc1ccc(O)c(c1)-c1cc(ccc1OC)CC3N(C)CC2)N(C)CC4 (stereo unspecified),8.85% (inactive)
15,C=C1C(=O)OC2CC(C)C3(O)CCC(=O)C3(C)CC12 (stereo unspecified),-18.4% (inactive)
16,CNC(=S)c1nnsc1N,6.3% (inactive)
17,Cc1ccc(/C=N/Nc2nncc3ccccc23)s1,21.7% (inactive)
18,COc1ccc(-c2coc3c4c(ccc3c2=O)OCO4)cc1OC,-8.45% (inactive)
19,Cc1ccc(OCC2OC(n3cnc4c(Cl)nc(Cl)nc43)CC2Oc2ccc(C)cc2)cc1 (stereo unspecified),27.4% (inactive)

row,SMILES,growth inhibition
1,NNc1[nH]c(=S)[nH]c1C(N)=O,-22.1% (inactive)
2,CCOC(=O)C(=O)C(CCC(=O)c1ccc2ccccc2c1O)C(=O)OCC (stereo unspecified),0.5% (inactive)
3,Cc1ccc(C)c(NC(=O)/C(=N\N)C(c2cnc3ccc([N+](=O)[O-])cc3n2)[N+](=O)[O-])c1 (stereo unspecified),32.2% (inactive)
4,CC1C2(C)OC(=N)C(C#N)(C(c3cccc([N+](=O)[O-])c3)O2)C1(C#N)C#N (stereo unspecified),-10.4% (inactive)
5,Cn1c2c(c3ccccc3c1=O)C(=O)c1ccccc1-2,7.7% (inactive)
6,C[N+](C)(CCNC(=O)c1cccc2cc3ccccc3nc12)Cc1ccc([N+](=O)[O-])s1,-40% (inactive)
7,CCC(=O)C(CC)c1cccc(OC)c1 (stereo unspecified),9.55% (inactive)
8,COc1c2c(c3c(c1OC)c(=O)c1ccccc1n3C)OCO2,8.8% (inactive)
9,CC/C(Cl)=N\OC(=O)Nc1ccc(OC)cc1,1.15% (inactive)
10,O=C(O)CCCC(=O)Nn1c(Cc2ccc(Cl)cc2)n[nH]c1=O,-7.15% (inactive)
11,CC1OC23CCCCC2C(C#N)(C#N)C1(C#N)C(=N)O3 (stereo unspecified),-35% (inactive)
12,N#CC1(C#N)C2CCCCC23OC(=N)C1(C#N)C(c1ccco1)O3 (stereo unspecified),-41.5% (inactive)
13,CNC(=S)/C(=N\Nc1nc[nH]c1C(N)=O)C(N)=S,15.1% (inactive)
14,COC(=O)C(C(=O)C(=O)NC1Nc2ccc(C)cc2S1)c1nc2ccc(Cl)cc2[nH]c1=O (stereo unspecified),13.2% (inactive)
15,O=C(O)c1n[nH]nc1Cl,-6.15% (inactive)
16,CSc1nc(Br)nc2ncn(C3CC(Oc4ccc(C)cc4)C(COc4ccc(C)cc4)O3)c12 (stereo unspecified),-3.15% (inactive)
17,CC(C)O/N=C/c1cc(NC(=S)OC(C)C)ccc1Cl,-10.9% (inactive)
18,Cc1ccc(OCC2OC(n3cnc4nc(N)nc(Cl)c43)CC2Oc2ccc(C)cc2)cc1 (stereo unspecified),49.3% (inactive)
19,COc1ccc(C)cc1NC(=S)C#N,1.3% (inactive)

# Assay: NCI Yeast Anticancer Drug Screen. Data for the mlh1 rad18 strain (AID 175)
# Conditions: S. cerevisiae mlh1 rad18 strain growth inhibition; at 50.0 µM; hits give high values
# How it was run: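 Yeast w/ defined DNA-repair lesions; compound exposure; growth vs vehicle controls → % inhibition.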
row,SMILES,growth inhibition
1,CC1CC(C(=O)OC2OC(COC3OC(CO)C(OC4OC(C)C(O)C(O)C4O)C(O)C3O)C(O)C(O)C2O)C2CCC3(C)C(=CCC4(C)C3CCC3C(C)(CO)C(O)C(O)CC34C)C2C1C (stereo unspecified),24.4% (inactive)
2,CC1CC2(OC2C)C(=O)OC2CCN(C)C/C=C(/COC(=O)C1(C)O)C2=O (stereo unspecified),-52% (inactive)
3,CC(C)CCCC(C)[C@H]1CC[C@H]2[C@@H]3CC[C@H]4C[C@@H](CCC=C(c5cc(Cl)c(O)c(C(=O)O)c5)c5cc(Cl)c(O)c(C(=O)O)c5)CC[C@]4(C)[C@H]3CC[C@]12C (stereo partly specified) (tested in a mixture with another compound),51.2% (inactive)
4,COC(=O)c1cnn2c1n[n+]([O-])c1ccccc12,-8% (inactive)
5,CC(C)/C(Cl)=N/OC(=O)Nc1cccc(C(F)(F)F)c1,-91.7% (inactive)
6,COc1ccc2cc1Oc1ccc(cc1)CC1c3cc(OC)c(cc3CCN1C)Oc1c(OC)c(OC)cc3c1C(C2)N(C)CC3 (stereo unspecified),-43.3% (inactive)
7,CC(=O)c1ccc(NC(=O)/C(CC(=O)/C=C/c2ccccc2)=N/NC(N)=S)cc1,9.65% (inactive)
8,COC(=O)C(=O)C(C(=O)C(=O)Nc1ccc(Cl)c(Cl)c1)c1nc2ccc(C(=O)c3ccccc3)cc2[nH]c1=O (stereo unspecified),4.95% (inactive)
9,CC(C)=CCc1cc(C2COc3cc4c(c(O)c3C2=O)C=CC(C)(C)O4)c(O)cc1O (stereo unspecified),88% (active)
10,O=C1c2ccccc2-c2c1c1ccccc1c(=O)n2-c1cccnc1,-9.05% (inactive)
11,N=C1N=C(N)CS1,3.85% (inactive)
12,CCCCCCCCCC(=O)CC(=O)c1c(O)cc(O)cc1O,91.7% (active)
13,CC12CCC(CC1)C(C)(C)O2,4.7% (inactive)
14,COc1cc2c3cc1Oc1c(OC)c(OC)cc4c1C(Cc1ccc(O)c(c1)-c1cc(ccc1OC)CC3N(C)CC2)N(C)CC4 (stereo unspecified),-13.7% (inactive)
15,C=C1C(=O)OC2CC(C)C3(O)CCC(=O)C3(C)CC12 (stereo unspecified),-33.5% (inactive)
16,CNC(=S)c1nnsc1N,-0.4% (inactive)
17,Cc1ccc(/C=N/Nc2nncc3ccccc23)s1,38.5% (inactive)
18,COc1ccc(-c2coc3c4c(ccc3c2=O)OCO4)cc1OC,-30.8% (inactive)
19,Cc1ccc(OCC2OC(n3cnc4c(Cl)nc(Cl)nc43)CC2Oc2ccc(C)cc2)cc1 (stereo unspecified),-33.5% (inactive)

row,SMILES,growth inhibition
1,NNc1[nH]c(=S)[nH]c1C(N)=O,-11.7% (inactive)
2,CCOC(=O)C(=O)C(CCC(=O)c1ccc2ccccc2c1O)C(=O)OCC (stereo unspecified),-35.9% (inactive)
3,Cc1ccc(C)c(NC(=O)/C(=N\N)C(c2cnc3ccc([N+](=O)[O-])cc3n2)[N+](=O)[O-])c1 (stereo unspecified),28.6% (inactive)
4,CC1C2(C)OC(=N)C(C#N)(C(c3cccc([N+](=O)[O-])c3)O2)C1(C#N)C#N (stereo unspecified),-9.1% (inactive)
5,Cn1c2c(c3ccccc3c1=O)C(=O)c1ccccc1-2,-23.7% (inactive)
6,C[N+](C)(CCNC(=O)c1cccc2cc3ccccc3nc12)Cc1ccc([N+](=O)[O-])s1,-36.7% (inactive)
7,CCC(=O)C(CC)c1cccc(OC)c1 (stereo unspecified),21.4% (inactive)
8,COc1c2c(c3c(c1OC)c(=O)c1ccccc1n3C)OCO2,13.2% (inactive)
9,CC/C(Cl)=N\OC(=O)Nc1ccc(OC)cc1,-68.8% (inactive)
10,O=C(O)CCCC(=O)Nn1c(Cc2ccc(Cl)cc2)n[nH]c1=O,-1.85% (inactive)
11,CC1OC23CCCCC2C(C#N)(C#N)C1(C#N)C(=N)O3 (stereo unspecified),2.95% (inactive)
12,N#CC1(C#N)C2CCCCC23OC(=N)C1(C#N)C(c1ccco1)O3 (stereo unspecified),-25.4% (inactive)
13,CNC(=S)/C(=N\Nc1nc[nH]c1C(N)=O)C(N)=S,21.1% (inactive)
14,COC(=O)C(C(=O)C(=O)NC1Nc2ccc(C)cc2S1)c1nc2ccc(Cl)cc2[nH]c1=O (stereo unspecified),28.9% (inactive)
15,O=C(O)c1n[nH]nc1Cl,19.2% (inactive)
16,CSc1nc(Br)nc2ncn(C3CC(Oc4ccc(C)cc4)C(COc4ccc(C)cc4)O3)c12 (stereo unspecified),-4.75% (inactive)
17,CC(C)O/N=C/c1cc(NC(=S)OC(C)C)ccc1Cl,-57.5% (inactive)
18,Cc1ccc(OCC2OC(n3cnc4nc(N)nc(Cl)c43)CC2Oc2ccc(C)cc2)cc1 (stereo unspecified),2.6% (inactive)
19,COc1ccc(C)cc1NC(=S)C#N,-44.9% (inactive)
